# Experimental data: the supplement of paper PMC10105736
# Values without a mark were called inactive.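 The calls were made as follows: active = MAPPIT score above the 99th percentile of random reference set scores in the same batch; inactive = at or below it.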
# B1: dan (protein)
# chain: MNIRMGTKGKRPLRSLTPRDKIHAIQRIHDGESKASVARDIGVPESTLRGWCKNEDKLRFMSRQSATDNLCADALGDKMDGGGGGGGGAGGGGLLGPPEKRQRLDGALPLNFSNKLKFDELAFKRSPLNGLDYSTNKNLADLGYNGLPVDYAAFNGGVKAKVFGADINRPAADPSLNAISPLSSLTHLSGLTGISQSPLAISFNELTTNLNLLAQLNPGLAAMSGLNSFPAGAGNLRTPKPSGQTPLQVQSPRSDSGDRSAQGLSVKNWAKQKPGEGQGSLNLSIKNEGKGGDIKSPSPSIAPSQMGGPMTLSNLAEDPLLYWLKSQQTMLGLNPLYPPTIPMGVTSPPIRSSTPQHMSQLAQTPPIPSAPLTPSSTPSGSLDEKNAAWYNWCKAFGASLHTLNPNAATLAALQANQLQQQVATTAAEGGSMGDPSNILYSHLTKETETPSVRSLSSNEQNPEADEATETDLDGEVEPEASGKPEDLSAAGKVMTPSQSPIAHSSGSRSPEPKAKTKTPETTNSTSECKKILDNMLFKMGGMEATGPLMPEQGSSESEGSFQDTSNPHTNNNDVSASNNNNNNNSNKTDEEEKAKYLDCTADEDIEAIRHGEKFLQWLENCSNPRVTAVQLMQLRFLIAAIKSGNETPMIEKSALPEDSEEHAAEEEGSGRGKSRRRK
# B2: esg (protein)
# chain: MHTVEDMLVEKNYSKCPLKKRPVNYQFEAPQNHSNTPNEPQDLCVKKMEILEENPSEELINVSDCCEDEGVDVDHTDDEHIEEEDEDVDVDVDSDPNQTQAAALAAAAAVAAAAAASVVVPTPTYPKYPWNNFHMSPYTAEFYRTINQQGHQILPLRGDLIAPSSPSDSLGSLSPPPHHYLHGRASSVSPPMRSEIIHRPIGVRQHRFLPYPQMPGYPSLGGYTHTHHHHAPISPAYSENSYYSMRSMTPESSCSSSLPEDLSLKHKNLNLNLNTSQPGEQAAAKTGDMSPETMPNASAKKDKNQPPRYQCPDCQKSYSTFSGLTKHQQFHCPAAEGNQVKKSFSCKDCDKTYVSLGALKMHIRTHTLPCKCNLCGKAFSRPWLLQGHIRTHTGEKPFSCQHCHRAFADRSNLRAHLQTHSDIKKYSCTSCSKTFSRMSLLTKHSEGGCPGGSAGSSSSSELNYAGYAEP
# B3: Orco (protein)
# chain: MTTSMQPSKYTGLVADLMPNIRAMKYSGLFMHNFTGGSAFMKKVYSSVHLVFLLMQFTFILVNMALNAEEVNELSGNTITTLFFTHCITKFIYLAVNQKNFYRTLNIWNQVNTHPLFAESDARYHSIALAKMRKLFFLVMLTTVASATAWTTITFFGDSVKMVVDHETNSSIPVEIPRLPIKSFYPWNASHGMFYMISFAFQIYYVLFSMIHSNLCDVMFCSWLIFACEQLQHLKGIMKPLMELSASLDTYRPNSAALFRSLSANSKSELIHNEEKDPGTDMDMSGIYSSKADWGAQFRAPSTLQSFGGNGGGGNGLVNGANPNGLTKKQEMMVRSAIKYWVERHKHVVRLVAAIGDTYGAALLLHMLTSTIKLTLLAYQATKINGVNVYAFTVVGYLGYALAQVFHFCIFGNRLIEESSSVMEAAYSCHWYDGSEEAKTFVQIVCQQCQKAMSISGAKFFTVSLDLFASVLGAVVTYFMVLVQLK
# B4: Dhfr (protein)
# chain: MLRFNLIVAVCENFGIGIRGDLPWRIKSELKYFSRTTKRTSDPTKQNAVVMGRKTYFGVPESKRPLPDRLNIVLSTTLQESDLPKGVLLCPNLETAMKILEEQNEVENIWIVGGSGVYEEAMASPRCHRLYITKIMQKFDCDTFFPAIPDSFREVAPDSDMPLGVQEENGIKFEYKILEKHS
# B5: Rpt2 (protein)
# chain: MGQNQSAQGGAGEKKDDKDKKKKYEPPIPTRVGKKKRRAKGPDAAMKLPQVTPHTRCRLKLLKLERIKDYLMMEDEFIRNQERLKPQDEKNEEERSKVDDLRGTPMSVGNLEEIIDDNHAIVSTSVGSEHYVSILSFVDKDQLEPGCSVLLNHKVHAVVGVLSDDTDPMVTVMKLEKAPQETYADIGGLDTQIQEIKESVELPLTHPEYYEEMGIKPPKGVILYGPPGTGKTLLAKAVANQTSATFLRVVGSELIQKYLGDGPKLVRELFRVAEEHAPSIVFIDEIDAVGTKRYDSNSGGEREIQRTMLELLNQLDGFDSRGDVKVIMATNRIETLDPALIRPGRIDRKIEFPLPDEKTKRRIFTIHTSRMTLAEDVNLSELIMAKDDLSGADIKAICTEAGLMALRERRMKVTNEDFKKSKESVLYRKKEGTPEGLYL
# B6: Syngr (protein)
# chain: MDMLNQILSINNGGAYGGGKAGGAFDPLTFAMKPQVVIRALCWLFSVVVFGCISSEGWTEKDGKEYCLYNGDGMACKYGNMVGVFGFLASMGFMGGEFLFERMSSVKSRKRYVMADMGFSALWTFMYFVAFLYLWSQWSSSAPPPLGIGAGSMKTAIWFCLFSIVSWALCALMAYKRFLIGAGDEFTSAFETDPANVVHQQAYGYSMDNDNDQYSASPFGQPQQGGMEQQQSGMEYQQPTY
# B7: mex1 (protein)
# chain: MCNALCECLKCPGKVVCCCCSCACKMLLSIVFSALLMVVVIGLIVYFTVFYHKDKNTDEVQKQVAQLTPIVKRSIRDYFNKEY
# What was measured:
# Assay in all cases: MAPPIT interaction score (arbitrary units); higher = stronger binary interaction signal, active = hit call of the paper
# CG42831 = conditions: pair source set: RRS
# CG42659 = conditions: MAPPIT configuration: N-C; pair source set: screen_4
# Traf-like = conditions: MAPPIT configuration: N-N; pair source set: Lit-BS-16
# CG42512 = conditions: MAPPIT configuration: N-C; pair source set: RRS
# Orco = conditions: MAPPIT configuration: N-C; pair source set: Lit-BM-16
# CG42245 = conditions: MAPPIT configuration: N-N; pair source set: RRS
# CG3565 = conditions: MAPPIT configuration: N-N; pair source set: DPIM
# CG9588 = conditions: MAPPIT configuration: N-N; pair source set: Lit-BS-16
# Prosalpha2 = conditions: MAPPIT configuration: N-N; pair source set: Lit-BM-16
# Rpn1 = conditions: MAPPIT configuration: N-N; pair source set: Lit-BM-16
# Rpt1 = conditions: MAPPIT configuration: N-C; pair source set: Lit-BM-16
# Rpt6 = conditions: MAPPIT configuration: N-C; pair source set: Lit-BM-16
# CG3792 = conditions: MAPPIT configuration: N-C; pair source set: screen_4
# Dpm3 = conditions: MAPPIT configuration: N-C; pair source set: screen_3
# CG3651 = conditions: MAPPIT configuration: N-N; pair source set: RRS
# 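Also: HEK293T cells with Epo stimulation, STAT-responsive firefly luciferase reporter, fold induction versus unstimulated cells divided by the larger fold induction of two negative controls lacking either bait or prey.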
binder,measurement,setting,value
B1,MAPPIT interaction score,CG42831; MAPPIT configuration: N-C,0.788
same,MAPPIT interaction score,CG42831; MAPPIT configuration: N-N,0.273
B2,MAPPIT interaction score,CG42659,0.721
same,MAPPIT interaction score,Traf-like,0.713
B3,MAPPIT interaction score,CG42512,0.963
same,MAPPIT interaction score,Orco,-0.077
B4,MAPPIT interaction score,CG42245,0.497
B5,MAPPIT interaction score,CG3565,2.71 (active)
same,MAPPIT interaction score,CG9588,0.822
same,MAPPIT interaction score,Prosalpha2,2.86 (active)
same,MAPPIT interaction score,Rpn1,6.22 (active)
same,MAPPIT interaction score,Rpt1,1.56
same,MAPPIT interaction score,Rpt6,0.824
B6,MAPPIT interaction score,CG3792,-0.645
same,MAPPIT interaction score,Dpm3,-1.36
B7,MAPPIT interaction score,CG3651,0.00975
